From PubChem BioAssay AID1347416 (National Center for Advancing Translational Sciences (NCATS), 2020) come the findings set out here.

Screen size: about 4,100 compounds; about 1,600 (39%) were called active. Inconclusive results (about 25%) are left out. Calls come from the whole dose curve; as a rule, active = well fitted inhibition curve with a large enough effect; inconclusive = small, poorly fitted or top-dose-only effect; inactive = no such curve, though single readings can be large or run the other way. Some of the results follow. A call without a number means that no potency is given here.
Potency is the fitted concentration of half-maximal effect.

The assay is described as follows: qHTS Validation assay for Inhibitors of Plasmodium falciparum Dd2 growth in vitro. Note: nearly all actives have a fitted effect of over 70% in size. The following applies: P. falciparum Dd2 in RBCs, SYBR Green growth, 72 h; series mostly up to 28.7 µM. An outline of the steps:
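P. falciparum Dd2-infected red blood cells (2.5% hematocrit, 0.3% parasitemia) grown 72 h at 37 °C under 5% O2 with compounds in a titration, 29 uM to 0.5 nM final. Growth read as SYBR Green-1 fluorescence after ~16 h lysis; artesunate 300 nM as positive control.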
Regarding `Cc1cc(C)cc(C(=O)Nc2ccc3c(N4CCCC4)ncnc3c2)c1`, the Potency was 2.37 µM (active). `O=C(NC1CC1)c1ccccc1OCC1CCCN(Cc2cccc3[nH]ccc23)C1` (configuration not stated): the Potency was 5.96 µM (active). With `CCc1nc2c(c(-c3ccc(O)cc3)n1)CCN(Cc1ccc(OC)cc1)CC2` the figure was 6.68 µM (active); with `CCOc1ccc(N2C(N)=NC(N)=NC2(C)C)cc1`, “inactive”; with `O=C(c1ccc(OC2CCN(Cc3c[nH]c4ccccc34)CC2)cc1)N1CCCCC1`, 15 µM (active). Consider `Cc1ccc(CN2CCc3nc(C(=O)Nc4nc(C)cs4)oc3CC2)cc1`, for which the Potency result is “inactive”. For `N=c1c2c(n(Cc3ccc(F)cc3)c3c1CCC3)CCC2` the value was 3.35 µM (active); for `CN(Cc1cccn1C)S(C)(=O)=O`, “inactive”. Consider `CN(C)S(=O)(=O)N1CCCC(Cn2c(C3CC3)nc3cccnc32)C1` (configuration not stated), for which the Potency result is “inactive”. With `O=C(NC1CCN(c2cc(-c3cccs3)[nH]n2)C1)c1cccs1` (configuration not stated) the entry was “inactive”.

Regarding `CC(C)(C)c1ccc(CN(Cc2ccccc2)C(c2ccccn2)c2nnnn2C(C)(C)C)cc1` (configuration not stated), the Potency was 4.73 µM (active). On to `COc1ccc(C2Nc3ccccc3C(=O)N2Cc2ccccc2)cc1COc1ccc(Cl)cc1Cl` (configuration not stated), for which the Potency was 8.41 µM (active).

Consider `Cc1cc([N+](=O)[O-])ccc1NC(=O)COc1nsnc1N1CCOCC1`, for which the Potency is 6.68 µM (active). With `O=C(Nc1ccc(-c2nnc3n2CCCC3)cc1)c1ccc2ccccc2n1` the entry was “inactive”; with `Cc1ccc(-c2nc(CN3CCCC3=O)no2)cc1`, “inactive”.

Consider `COc1ccc(CC(=O)NCc2cc(C)cc3c(C)c(C)[nH]c23)c(OC)c1`, for which the Potency was 8.41 µM (active). Consider `Cc1ccc(C)c2sc(N3CCN(C(=O)c4ccc([N+](=O)[O-])o4)CC3)nc12`, for which the Potency was 4.73 µM (active). For `COc1ccccc1C(=O)N[C@H]1[C@H](O)[C@H](O)C[C@@H]1c1cccnc1` the value was “inactive”; for `Cc1cc(-c2ccc(S(=O)(=O)Nc3cc(Cl)ccc3C)s2)on1`, “inactive”. In the case of `Cn1c(=O)[nH]c2nnc(-c3ccc(Cl)c(Cl)c3)nc2c1=O`, the Potency is 8.41 µM (active). With `O[C@H]1[C@H](NCC2CCCCC2)[C@H]2CO[C@H](O2)[C@@H]1N1CCC(Cc2ccccc2)CC1` the figure was 1.37 µM (active); with `Cc1ncoc1C(=O)N1CCCCCC1c1nnc(-c2ccccc2)o1` (configuration not stated), “inactive”; with `COc1ccc(-c2nc3c(c(SCc4ccc(Br)cc4)n2)Cc2c(CO)cnc(C)c2O3)cc1`, 0.0668 µM (active). For `Oc1ccc(-c2ccc(-c3nc(CCc4ccccc4)no3)cn2)cc1` the value was “inactive”; for `COc1ccc(C(=O)N2CCC3(CC2)OC(=O)N(Cc2ccc(O)cc2)C3(C)c2ccccc2)cn1` (configuration not stated), 6.68 µM (active). With `CN1CCN(C(=O)c2ccc3c(c2)N(Cc2ccc(C(F)(F)F)cc2)C(=O)c2ccccc2S3)CC1` the figure was 0.531 µM (active).

For `Cc1ccoc1C(=O)Nc1ccc(CC(=O)O)cc1`, the Potency result was “inactive”. Consider `O=C1CC(c2ccccc2)N(Cc2ccncc2)CCCN(S(=O)(=O)c2cccc(F)c2)CCN1` (configuration not stated), for which the Potency is 4.73 µM (active). Turning to `O=S(=O)(c1ccc2ccccc2c1)N1CCN(C(=S)Nc2ccc(F)c(Cl)c2)CC1`, the Potency was 1.06 µM (active). Regarding `Oc1c(CN2CCCC2)cc(COCc2ccccc2)c2cccnc12`, the Potency is 6.68 µM (active).

Take `CN(CC1CCOC1)C(=O)Nc1ccc(Br)cc1` (configuration not stated): the Potency result is “inactive”. Regarding `CCN1CCN(c2cc(C)c3cc(NC(=O)c4ccc(Br)o4)ccc3n2)CC1`, the Potency is 6.68 µM (active). Turning to `COCCO[C@H]1C(=O)N(C2CCN(C(=O)COc3ccccc3)CC2)[C@H]1c1ccncc1`, the Potency result was “inactive”. Take `Cc1cc(Nc2cccc(C(F)(F)F)c2)nc2ccc(NC(=O)c3cncc(Br)c3)cc12`: the Potency was 2.37 µM (active). With `COc1ccc(-c2noc(-c3cccn3CC(=O)Nc3cc(C)ccc3C)n2)cc1F` the entry was “inactive”; with `CCOc1cccc(C2c3[nH]c4ccccc4c3CCN2C(=O)CSCc2ccc(F)cc2)c1` (configuration not stated), 15 µM (active).

For `CN(C)CCNC(=O)c1nc2nc(-c3ccccc3)c(-c3cccc(F)c3)cc2n1C`, the Potency is 19.3 µM (active). For the compound `Cc1cc(Nc2nc3ccccc3nc2Cl)n(-c2ccccc2C)n1`, the Potency was 0.842 µM (active). With `O=C(N[C@H]1CO[C@H]2[C@@H]1OC[C@@H]2n1cc(-c2ccccc2)nn1)c1ccc(C(F)(F)F)cc1` the entry was “inactive”; with `CCOC(=O)c1c[nH]c2c(C)cc(C)cc2c1=O`, 4.22 µM (active); with `COc1ccc2nc(N3CCN(C(=O)c4ccc([N+](=O)[O-])o4)CC3)sc2c1`, 4.73 µM (active).

In the case of `COc1cccc(N2C(=O)C(CC(=O)Nc3ccccc3)N(CCc3sccc3C)C2=O)c1` (configuration not stated), the Potency result is “inactive”. With `CCCOC(=O)c1c(NC(=O)C(C)Sc2nc(-c3ccccc3)cc(C(F)(F)F)n2)sc(C(=O)N(C)C)c1C` (configuration not stated) the figure was 1.68 µM (active); with `CCn1cc(CN2CCCC(COc3ccccc3C(=O)N3CCCC3)C2)c2ccccc21` (configuration not stated), 8.41 µM (active); with `O=C(Cn1cccc1-c1nc(-c2ccc(F)cc2)no1)NCCc1ccccc1`, “inactive”. Take `COc1ccc(CN2CCCn3nc(C)c(-c4ccccc4Oc4ccccc4)c32)cc1O`: the Potency was 9.44 µM (active). In the case of `Cc1noc(C(C)N(C)C(=O)c2cc(COc3ccccc3F)[nH]n2)n1` (configuration not stated), the Potency result was “inactive”. With `COc1ccc(C(=O)N2CCN(C(=O)C3CCCCC3)C[C@@H]2C(=O)N[C@H]2CCCNC2=O)cc1` the entry was “inactive”; with `COCCN1C(=O)CS(=O)(=O)C12CCN(C(=O)c1cc(C)ccc1C)CC2`, “inactive”. As for `CCOc1ccccc1C1c2[nH]c3ccccc3c2C[C@H]2C(=O)N(C3CCN(Cc4ccccc4)CC3)CC(=O)N12` (some centres not stated), the Potency is 2.37 µM (active). Turning to `COc1cccc(OC)c1CN1CCC2(CC1)CC(O)CCO2` (configuration not stated), the Potency entry was “inactive”. With `O=C(C1CCCC1)N1CCN(c2nnc3c(Cl)cccn23)CC1` the entry was “inactive”; with `CN1CCN(c2nc(Nc3ccc(O)cc3)nc3ccccc23)CC1`, 4.22 µM (active); with `Cc1cc(NC(=O)CSc2ccc3nnc(-c4cccc(F)c4)n3n2)no1`, 5.96 µM (active). With `CCOC(=O)c1noc2nc(C)n(CC(=O)NC(C)CC)c(=O)c12` (configuration not stated) the entry was “inactive”; with `O=C(O)c1ccc(S(=O)(=O)N(Cc2cccs2)CC2CCCO2)cc1` (configuration not stated), “inactive”; with `CC1CCN(c2ccc(C(=O)NCc3ccco3)cc2[N+](=O)[O-])CC1`, 6.68 µM (active). As to `CC1(COc2ccccc2)COc2ccc(C(=O)NCc3cnccn3)cc2N1` (configuration not stated), the Potency entry was “inactive”. For `Cc1nn(-c2cccc(Br)c2)c(C)c1[C@@H]1C=C[C@@H](NC(=O)c2cccs2)C1` the value was “inactive”. Regarding `CC1(C)C(=O)N(CC2CCOCC2)[C@H]2CN(CCCc3ccccc3)C[C@@H]2[S+]1(=O)[O-]`, the Potency result was “inactive”. For `O=C(CC1C(=O)N(Cc2ccccc2)C(=S)N1CCN1CCOCC1)Nc1ccc(F)cc1` (configuration not stated) the value was 5.31 µM (active); for `O=C(O)c1cccc(C2CCCN(C(=O)c3ccccc3-n3cccn3)C2)c1` (configuration not stated), “inactive”. As for `CCN(C(=O)Cn1nc2c3cc(F)ccc3n(Cc3cccc(C)c3)cc-2c1=O)c1cccc(C)c1`, the Potency result was “inactive”. Regarding `O=C(Nc1ccccc1C(F)(F)F)c1cc(-c2ccccc2O)on1`, the Potency is 2.99 µM (active). For `O=C(CCc1cc2ccccc2[nH]c1=O)N1CCCCC1` the value was “inactive”; for `CC1(CNc2ccccc2)COc2ccc(C(=O)NCc3cccc(F)c3)cc2N1` (configuration not stated), “inactive”; for `O=C(CCCc1ccccc1)N1CCC[C@H]1c1nc(-c2ccccc2)no1`, “inactive”. With `CN(C)[C@H]1CCCCN(C(=O)CCc2ccc(-c3ccc(Cl)cc3)[nH]2)C1` the entry was “inactive”. Turning to `CCOC(=O)c1cccc(NC(=O)C2=C(C)C(=O)OC23CCCCC3)c1`, the Potency entry was “inactive”. As for `CN1CCN(c2cc(=O)c3ccnc(N4CCOCC4)c3o2)CC1`, the Potency result is “inactive”. With `COc1ccc(C(=O)NCc2nnc3c(-c4nc(C(C)C)no4)cccn23)cc1F` the entry was “inactive”; with `CC1=C[C@@H](CN2CCC(C)CC2)[C@H](C(C)C)C[C@H]1Cc1nnc(-c2cccnc2)o1`, 15.3 µM (active); with `COc1ccc2c(c1)CCN=C2C[C@H]1CN(C(=O)NC(C)C)CC[C@H]1CC(=O)O`, “inactive”. For `CCN1CCN(c2nc(SC)nc3sc4c(c23)CC(C)(C)OC4)CC1` the value was “inactive”; for `CCn1cc(C(=O)NCCCN2CCCC(C)C2)c(=O)c2cc(S(=O)(=O)N(C)C3CCCCC3)ccc21` (configuration not stated), 8.41 µM (active).

As for `Cc1noc(-c2cn(C3CCN(C(=O)C(C)Oc4ccc(Cl)cc4)CC3)nn2)n1` (configuration not stated), the Potency result was “inactive”.

For `CN1Cc2ccc(Nc3ccccc3)nc2C(C)(C(=O)NCc2ccc3c(c2)OCO3)C1` (configuration not stated), the Potency is 13.7 µM (active). Consider `COCC(=O)N1CCC2(CC1)CCN(Cc1cccs1)c1ccccc1O2`, for which the Potency entry was “inactive”.

Turning to `Cc1ccc(-c2cn3cccnc3n2)cc1NC(=O)Cc1ccccc1`, the Potency result was “inactive”. For `NC1CC(c2cc(N3CCCN(C(=O)c4ccoc4)CC3)ncn2)C1` (configuration not stated) the value was “inactive”. As to `Cc1cc[n+](CC(=O)Nc2cccc(C)c2)cc1`, the Potency entry is “inactive”. Turning to `CCO[C@H]1OC(C(=O)N2CCN(Cc3ccc4c(c3)OCO4)CC2)=C[C@@H](c2cn(C(C)=O)c3ccccc23)[C@@H]1CCCO`, the Potency was 8.41 µM (active). For `N#Cc1c(N2CCN(c3ccc(F)cc3)CC2)nc(N)c2c(N)nc3c(c12)CC(=O)N3C1CC1` the value was 0.668 µM (active); for `Cc1nn2c(c1-c1ccccc1-c1ccccc1)N(Cc1ccc(O)cc1)CCC2`, 0.485 µM (active). `CN1CCOc2c(C(=O)NCc3cccnc3)cc(-c3cccc4[nH]ccc34)cc21`: the Potency was 8.63 µM (active). With `CN1C[C@@H](NC(=O)COc2ccccc2)C[C@H]1c1nc(-c2ccc3c(c2)OCO3)no1` the entry was “inactive”. With `CC1(c2ccccn2)Nc2ccccc2-c2nc3ccccc3n21` (configuration not stated) the figure was 5.31 µM (active). For `Cc1ccc(C)c(-n2c(-c3ccc(Br)cc3)csc2=NC(=O)c2ccccc2F)c1` the value was 4.73 µM (active); for `CCOC(=O)C1(Cc2ccc(Cl)cc2)CCN(Cc2ccc(OC)cc2O)CC1`, 0.188 µM (active); for `CS(=O)(=O)c1ccc(-c2cnc([C@@H]3COCCN3Cc3ccccc3)[nH]2)cc1`, “inactive”.

In the case of `Cc1sc2ncnc(NCC3(N4CCOCC4)CCCCC3)c2c1C`, the Potency entry was “inactive”. Consider `Cc1ccc(-c2noc(-c3ccc(N4CCCC4)c([N+](=O)[O-])c3)n2)cc1`, for which the Potency entry is “inactive”.
